Of roughly 8,800 targets only a part is listed; those with a hit were picked by preference. About 0.5% of all pairs of compound and target were hits.
Experiments:
Assay in all cases: log2 fold change, soluble protein after heating vs DMSO (PISA); higher = thermal stabilisation; K562 lysate, 10 uM; active = over 0.2 and 3.5 SD of the protein, either way, in both replicates (recomputed)
ibrutinib = compound: C=CC(=O)N1CCC[C@@H](n2nc(-c3ccc(Oc4ccccc4)cc3)c3c(N)ncnc32)C1 [ibrutinib]
Outline: (§1)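 K562 pellets were dounce-homogenised in PBS pH 7.4 containing 1 mM MgCl2, and the crude extract, at 1 mg/mL protein, was exposed to 10 μM compound for 30 min. Aliquots were heated for 3 min across 48°C-58°C, pooled, brought to 0.5% NP-40 at 4°C and spun at 21,000xg for 90 min, with the supernatant taken as soluble protein. TMTpro 16plex LC-MS/MS with equalised channel sums quantified that protein. Values are log-two fold changes in thermal stability relative to solvent controls, taken from duplicates.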

[1] = compound: CC(=O)c1cnc2ccc(-c3cc(Cl)c(O)c(Cl)c3)nc2c1N[C@H]1CC[C@H](CN(C)C)CC1
Outline: as §1

ralimetinib = compound: CC(C)(C)Cn1c(N)nc2ccc(-c3[nH]c(C(C)(C)C)nc3-c3ccc(F)cc3)nc21 [ralimetinib]
Outline: as §1

[2] = compound: CC(C)(O)CC(=O)NCCn1ccc2ncnc(Nc3ccc(Oc4cccc(C(F)(F)F)c4)c(Cl)c3)c21
Outline: as §1

[3] = compound: CC(C)C1=C2N=C(C=C(N2N=C1)NCC3=CC=CC=C3)NCCCCCCN
Outline: as §1

[4] = compound: CC1=C(C(CC(=O)N1)C2=CC=C(C=C2)C(F)(F)F)C(=O)NC3=C(C=C4C(=C3)C=NN4)F
Outline: as §1

[5] = compound: CC1=C(C2=C(C=C1)C(=O)C3=CC=CC=C3N2CCCN)C
Outline: as §1

[6] = compound: CC1=C(C=C(C=C1)NC(=O)C2=CC(=CC=C2)C(C)(C)C#N)NC3=CC4=C(C=C3)N=CN(C4=O)C
Outline: as §1

[7] = compound: CC1=C(C=C(C=C1)NC(=O)C2=CC(=CC=C2)N(C)C)NC(=O)C3=CC=C(C=C3)O
Outline: as §1

[8] = compound: CC1=CC=C(C=C1)SC2=C3C=C(SC3=CN=C2)C(=O)N
Outline: as §1

Measured: log2 fold change

PAXBP1 (UniProt Q9Y5B6)
inactive: ibrutinib -0.004 | [1] 0.019 | ralimetinib 0.027 | [2] -0.015 | [3] 0.006 | [4] -0.024 | [5] 0.007 | [6] -0.007 | [7] 0.077 | [8] 0.032

NACC1 (UniProt Q96RE7)
inactive: ibrutinib -0.015 | [1] -0.001 | ralimetinib 0.009 | [2] -0.003 | [3] -0.014 | [4] 0.039 | [5] -0.016 | [6] -0.022 | [7] 0.009 | [8] -0.022

MRPL51 (UniProt Q4U2R6)
inactive: ibrutinib 0.02 | [1] -0.005 | ralimetinib 0.048 | [2] 0.011 | [3] -0.038 | [4] 0.066 | [5] 0.006 | [6] -0.062 | [7] 0.051 | [8] 0.017

MRPS12 (UniProt O15235)
inactive: ibrutinib -0.003 | [1] -0.008 | ralimetinib 0.011 | [2] -0.067 | [3] 0.007 | [4] -0.004 | [5] -0.138 | [6] 0.003 | [7] -0.028 | [8] -0.02

NGLY1 (UniProt Q96IV0)
inactive: ibrutinib 0 | [1] -0.01 | ralimetinib 0.011 | [2] -0.008 | [3] 0.03 | [4] -0.001 | [5] -0.01 | [6] -0.006 | [7] 0.017 | [8] 0

NLRP2 (UniProt Q9NX02)
inactive: ibrutinib -0.007 | [1] -0.007 | ralimetinib 0.036 | [2] 0.021 | [3] -0.008 | [4] 0.007 | [5] 0.009 | [6] 0.003 | [7] 0.021 | [8] 0.021

NDUFS1 isoform 2 (UniProt P28331)
Sequence of UniProt P28331 (P28331 whole entry, looked up): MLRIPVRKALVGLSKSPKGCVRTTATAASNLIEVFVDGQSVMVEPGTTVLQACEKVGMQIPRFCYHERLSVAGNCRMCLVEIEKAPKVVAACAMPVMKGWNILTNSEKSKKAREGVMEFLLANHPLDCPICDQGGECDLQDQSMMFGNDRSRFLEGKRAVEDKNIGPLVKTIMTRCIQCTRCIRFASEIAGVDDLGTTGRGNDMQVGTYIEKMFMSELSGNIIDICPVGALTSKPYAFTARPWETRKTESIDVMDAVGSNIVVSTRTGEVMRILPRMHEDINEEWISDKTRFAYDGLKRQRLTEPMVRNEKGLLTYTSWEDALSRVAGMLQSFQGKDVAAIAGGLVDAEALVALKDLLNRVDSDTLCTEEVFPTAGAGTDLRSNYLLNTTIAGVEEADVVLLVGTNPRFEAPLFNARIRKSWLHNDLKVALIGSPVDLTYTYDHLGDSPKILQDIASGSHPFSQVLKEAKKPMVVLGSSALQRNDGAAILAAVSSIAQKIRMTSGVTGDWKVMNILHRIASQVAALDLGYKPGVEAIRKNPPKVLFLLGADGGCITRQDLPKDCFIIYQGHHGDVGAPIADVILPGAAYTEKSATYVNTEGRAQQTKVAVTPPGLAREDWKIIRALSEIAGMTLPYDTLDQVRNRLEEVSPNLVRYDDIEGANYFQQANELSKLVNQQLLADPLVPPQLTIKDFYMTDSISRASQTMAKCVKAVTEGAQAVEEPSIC
inactive: ibrutinib -0.022 | [1] -0.009 | ralimetinib 0.014 | [2] -0.049 | [3] -0.041 | [4] 0.01 | [5] 0.007 | [6] -0.045 | [7] 0.005 | [8] 0.005

OSBP (UniProt P22059)
Sequence of UniProt P22059 (P22059 whole entry, looked up): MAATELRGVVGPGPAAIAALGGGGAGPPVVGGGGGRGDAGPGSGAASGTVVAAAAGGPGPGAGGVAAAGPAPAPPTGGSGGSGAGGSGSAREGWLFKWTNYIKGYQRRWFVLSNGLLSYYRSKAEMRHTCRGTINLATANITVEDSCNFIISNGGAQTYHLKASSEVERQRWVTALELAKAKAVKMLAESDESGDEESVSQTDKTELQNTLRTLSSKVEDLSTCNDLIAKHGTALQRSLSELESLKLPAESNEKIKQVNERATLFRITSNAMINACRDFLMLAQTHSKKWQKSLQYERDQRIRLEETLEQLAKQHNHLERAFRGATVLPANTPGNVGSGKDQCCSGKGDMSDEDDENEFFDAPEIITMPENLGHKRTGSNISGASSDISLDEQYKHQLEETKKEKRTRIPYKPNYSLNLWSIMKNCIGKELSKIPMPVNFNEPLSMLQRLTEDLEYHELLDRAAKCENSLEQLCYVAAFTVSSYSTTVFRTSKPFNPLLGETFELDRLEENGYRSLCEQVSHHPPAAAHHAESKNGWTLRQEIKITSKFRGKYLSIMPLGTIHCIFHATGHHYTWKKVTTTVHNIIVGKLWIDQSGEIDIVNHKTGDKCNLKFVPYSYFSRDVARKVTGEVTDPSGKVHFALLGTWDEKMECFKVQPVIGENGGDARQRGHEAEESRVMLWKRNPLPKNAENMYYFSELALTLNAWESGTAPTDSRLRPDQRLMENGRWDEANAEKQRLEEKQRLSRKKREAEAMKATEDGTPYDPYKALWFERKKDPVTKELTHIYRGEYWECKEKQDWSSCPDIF
inactive: ibrutinib -0.007 | [1] 0.003 | ralimetinib -0.019 | [2] -0.007 | [3] -0.19 | [4] 0.018 | [5] 0.04 | [6] -0.103 | [7] 0.011 | [8] -0.003

MRPL53 (UniProt Q96EL3)
inactive: ibrutinib 0.041 | [1] -0.018 | ralimetinib 0.062 | [2] -0.047 | [3] 0.016 | [4] -0.047 | [5] 0.011 | [6] 0.042 | [7] 0.044 | [8] 0.011

NUF2 (UniProt Q9BZD4)
inactive: ibrutinib -0.052 | [1] -0.051 | ralimetinib 0.03 | [2] 0.015 | [3] -0.001 | [4] 0.018 | [5] 0.027 | [6] -0.011 | [7] 0.044 | [8] 0.009

PARD3 (UniProt Q8TEW0)
inactive: ibrutinib 0.026 | [1] 0.134 | ralimetinib -0.017 | [2] -0.011 | [3] 0.001 | [4] 0.011 | [5] 0.006 | [6] 0.116 | [7] 0.01 | [8] -0.068

OTC (UniProt P00480)
inactive: ibrutinib -0.089 | [1] 0.001 | ralimetinib 0.065 | [2] -0.18 | [3] 0.017 | [4] -0.055 | [5] 0.065 | [6] 0.156 | [7] -0.034 | [8] -0.004

MSH2 (UniProt P43246)
Sequence of UniProt P43246 (P43246 whole entry, looked up): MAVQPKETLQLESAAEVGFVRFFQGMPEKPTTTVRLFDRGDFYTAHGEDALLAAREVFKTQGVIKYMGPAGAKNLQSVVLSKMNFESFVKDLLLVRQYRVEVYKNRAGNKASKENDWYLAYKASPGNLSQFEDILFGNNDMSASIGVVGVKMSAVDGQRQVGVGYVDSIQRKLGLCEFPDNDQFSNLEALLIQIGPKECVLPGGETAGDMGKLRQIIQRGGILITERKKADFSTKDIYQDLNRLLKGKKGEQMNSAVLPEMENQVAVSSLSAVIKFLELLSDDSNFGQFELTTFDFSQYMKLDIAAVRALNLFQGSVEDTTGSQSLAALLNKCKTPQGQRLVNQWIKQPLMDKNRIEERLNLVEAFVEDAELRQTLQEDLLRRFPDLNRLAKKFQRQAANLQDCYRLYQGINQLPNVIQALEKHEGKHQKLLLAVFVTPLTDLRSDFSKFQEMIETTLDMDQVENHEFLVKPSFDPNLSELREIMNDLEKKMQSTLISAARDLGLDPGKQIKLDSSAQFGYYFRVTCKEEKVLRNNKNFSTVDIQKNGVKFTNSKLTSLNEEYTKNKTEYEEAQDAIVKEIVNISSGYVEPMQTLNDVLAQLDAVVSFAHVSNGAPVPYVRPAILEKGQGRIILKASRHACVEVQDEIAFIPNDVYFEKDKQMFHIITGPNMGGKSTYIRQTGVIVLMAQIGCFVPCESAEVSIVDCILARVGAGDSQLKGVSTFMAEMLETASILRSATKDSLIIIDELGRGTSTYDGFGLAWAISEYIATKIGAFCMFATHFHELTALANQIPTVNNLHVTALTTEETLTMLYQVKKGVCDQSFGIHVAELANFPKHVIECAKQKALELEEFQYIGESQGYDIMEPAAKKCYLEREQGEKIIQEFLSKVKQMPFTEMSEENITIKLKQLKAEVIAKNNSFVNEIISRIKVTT
inactive: ibrutinib -0.009 | [1] -0.01 | ralimetinib 0.019 | [2] 0.02 | [3] 0.019 | [4] -0.012 | [5] -0.014 | [6] 0 | [7] 0.037 | [8] 0.019

NEK7 (UniProt Q8TDX7)
inactive: ibrutinib 0.041 | [1] -0.041 | ralimetinib 0.063 | [2] -0.016 | [3] 0.034 | [4] -0.015 | [5] -0.048 | [6] -0.043 | [7] 0.053 | [8] 0.002

NBEAL2 (UniProt Q6ZNJ1)
inactive: ibrutinib -0.048 | [1] 0.011 | ralimetinib 0.023 | [2] -0.047 | [3] 0.003 | [4] 0.036 | [5] -0.011 | [6] 0.047 | [7] 0.06 | [8] -0.013

NUDT5 (UniProt Q9UKK9)
inactive: ibrutinib 0.059 | [1] -0.008 | ralimetinib -0.047 | [2] -0.05 | [3] -0.047 | [4] -0.007 | [5] -0.002 | [6] 0.006 | [7] -0.014 | [8] -0.042

NOC2L (UniProt Q9Y3T9)
inactive: ibrutinib -0.047 | [1] 0.015 | ralimetinib 0.047 | [2] -0.005 | [3] 0.026 | [4] 0.014 | [5] -0.074 | [6] -0.02 | [7] 0.021 | [8] 0.014

NUP98 (UniProt P52948)
Sequence of UniProt P52948 (P52948 whole entry, looked up): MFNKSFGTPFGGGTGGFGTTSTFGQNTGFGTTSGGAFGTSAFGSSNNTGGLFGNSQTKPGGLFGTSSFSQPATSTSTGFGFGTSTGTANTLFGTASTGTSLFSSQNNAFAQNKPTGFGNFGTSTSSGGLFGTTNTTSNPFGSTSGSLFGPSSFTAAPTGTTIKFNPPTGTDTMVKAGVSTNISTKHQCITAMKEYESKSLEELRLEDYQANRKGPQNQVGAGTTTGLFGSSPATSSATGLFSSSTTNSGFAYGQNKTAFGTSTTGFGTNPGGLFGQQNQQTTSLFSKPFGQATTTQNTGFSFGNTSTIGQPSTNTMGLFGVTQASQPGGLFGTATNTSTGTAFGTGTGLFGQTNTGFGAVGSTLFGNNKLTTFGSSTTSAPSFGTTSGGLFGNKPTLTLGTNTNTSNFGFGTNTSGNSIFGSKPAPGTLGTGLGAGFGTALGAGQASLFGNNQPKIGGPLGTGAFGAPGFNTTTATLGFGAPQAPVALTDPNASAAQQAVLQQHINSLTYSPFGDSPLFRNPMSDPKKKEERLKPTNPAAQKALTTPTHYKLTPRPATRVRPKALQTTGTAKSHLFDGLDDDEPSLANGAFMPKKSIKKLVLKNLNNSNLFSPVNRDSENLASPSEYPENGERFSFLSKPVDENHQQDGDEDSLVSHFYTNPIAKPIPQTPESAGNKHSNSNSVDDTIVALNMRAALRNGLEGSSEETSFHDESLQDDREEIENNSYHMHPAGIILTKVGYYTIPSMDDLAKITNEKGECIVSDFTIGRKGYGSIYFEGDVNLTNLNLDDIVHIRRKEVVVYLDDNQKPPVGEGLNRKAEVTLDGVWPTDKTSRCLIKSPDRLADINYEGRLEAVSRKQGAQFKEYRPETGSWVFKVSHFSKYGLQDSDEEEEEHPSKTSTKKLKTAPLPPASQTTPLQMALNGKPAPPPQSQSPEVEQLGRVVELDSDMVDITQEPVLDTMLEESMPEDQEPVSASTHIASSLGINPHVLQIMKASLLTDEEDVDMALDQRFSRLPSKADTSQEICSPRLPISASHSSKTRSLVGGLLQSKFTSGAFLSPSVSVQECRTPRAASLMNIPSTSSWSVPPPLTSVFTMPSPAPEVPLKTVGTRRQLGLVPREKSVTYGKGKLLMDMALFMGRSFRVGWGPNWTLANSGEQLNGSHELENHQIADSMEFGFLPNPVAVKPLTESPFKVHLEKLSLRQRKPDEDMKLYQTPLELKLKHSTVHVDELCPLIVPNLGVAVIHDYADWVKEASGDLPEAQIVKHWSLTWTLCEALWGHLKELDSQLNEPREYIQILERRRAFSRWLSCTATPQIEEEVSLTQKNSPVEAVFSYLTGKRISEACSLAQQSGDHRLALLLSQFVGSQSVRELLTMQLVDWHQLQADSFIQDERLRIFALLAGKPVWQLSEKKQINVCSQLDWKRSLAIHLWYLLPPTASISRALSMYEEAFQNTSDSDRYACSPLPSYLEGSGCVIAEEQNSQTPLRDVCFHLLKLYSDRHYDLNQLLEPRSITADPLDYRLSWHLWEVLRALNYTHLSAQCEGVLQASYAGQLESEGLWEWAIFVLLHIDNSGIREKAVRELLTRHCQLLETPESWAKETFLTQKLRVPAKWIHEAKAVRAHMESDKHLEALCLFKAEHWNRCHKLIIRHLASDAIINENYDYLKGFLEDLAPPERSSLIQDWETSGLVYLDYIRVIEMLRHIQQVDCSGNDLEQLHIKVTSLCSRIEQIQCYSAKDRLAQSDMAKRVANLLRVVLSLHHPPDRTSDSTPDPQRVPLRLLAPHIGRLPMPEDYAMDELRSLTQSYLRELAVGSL
inactive: ibrutinib -0.01 | [1] 0.047 | ralimetinib 0.047 | [2] 0.022 | [3] -0.037 | [4] 0.034 | [5] 0.029 | [6] -0.022 | [7] 0.008 | [8] -0.017

MTHFD1, A0A384N5Y3
inactive: ibrutinib -0.014 | [1] -0.001 | ralimetinib 0.028 | [2] 0.028 | [3] 0.03 | [4] -0.033 | [5] -0.032 | [6] 0.003 | [7] 0.047 | [8] 0.014

NCAPH (UniProt Q15003)
inactive: ibrutinib 0.006 | [1] 0.016 | ralimetinib -0.002 | [2] -0.031 | [3] -0.013 | [4] 0.003 | [5] -0.001 | [6] -0.003 | [7] 0.012 | [8] 0.011

NNT (UniProt Q13423)
inactive: ibrutinib 0.012 | [1] -0.016 | ralimetinib -0.095 | [2] -0.01 | [3] -0.05 | [4] -0.011 | [5] -0.019 | [6] -0.007 | [7] 0.01 | [8] -0.009

NFATC1 (UniProt O95644)
inactive: ibrutinib 0.011 | [1] 0.06 | ralimetinib -0.004 | [2] -0.067 | [3] -0.038 | [4] 0.031 | [5] -0.047 | [6] 0.094 | [7] -0.015 | [8] -0.052

NFATC2IP (UniProt Q8NCF5)
Sequence of UniProt Q8NCF5 (Q8NCF5 whole entry, looked up): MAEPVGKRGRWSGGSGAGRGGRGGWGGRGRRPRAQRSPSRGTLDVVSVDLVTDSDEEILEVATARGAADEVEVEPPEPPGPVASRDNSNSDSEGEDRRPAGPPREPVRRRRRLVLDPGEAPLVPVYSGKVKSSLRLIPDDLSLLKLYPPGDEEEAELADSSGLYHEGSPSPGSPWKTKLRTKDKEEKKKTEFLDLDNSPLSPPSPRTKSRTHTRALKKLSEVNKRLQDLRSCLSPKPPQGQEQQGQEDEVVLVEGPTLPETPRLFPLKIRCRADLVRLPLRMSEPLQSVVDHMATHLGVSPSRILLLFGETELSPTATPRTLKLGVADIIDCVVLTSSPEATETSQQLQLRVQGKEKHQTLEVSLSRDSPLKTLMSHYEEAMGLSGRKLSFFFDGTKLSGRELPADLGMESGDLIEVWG
inactive: ibrutinib 0.015 | [1] -0.037 | ralimetinib 0 | [2] -0.052 | [3] 0.01 | [4] -0.021 | [5] -0.019 | [6] -0.047 | [7] 0.013 | [8] 0.011

PARG (UniProt Q86W56)
inactive: ibrutinib 0.013 | [1] 0.01 | ralimetinib 0.017 | [2] -0.011 | [3] -0.025 | [4] -0.017 | [5] -0.028 | [6] 0.021 | [7] 0.061 | [8] 0.005

MT-ND1 (UniProt P03886)
inactive: ibrutinib 0.032 | [1] -0.006 | ralimetinib 0.061 | [2] -0.101 | [3] -0.052 | [4] 0.056 | [5] -0.007 | [6] 0.055 | [7] -0.005 | [8] 0.088

MRPS31 (UniProt Q92665)
inactive: ibrutinib -0.01 | [1] -0.039 | ralimetinib -0.006 | [2] -0.006 | [3] 0 | [4] -0.01 | [5] -0.071 | [6] -0.006 | [7] -0.022 | [8] -0.006

MT-CYB (UniProt P00156)
Sequence of UniProt P00156 (P00156 whole entry, looked up): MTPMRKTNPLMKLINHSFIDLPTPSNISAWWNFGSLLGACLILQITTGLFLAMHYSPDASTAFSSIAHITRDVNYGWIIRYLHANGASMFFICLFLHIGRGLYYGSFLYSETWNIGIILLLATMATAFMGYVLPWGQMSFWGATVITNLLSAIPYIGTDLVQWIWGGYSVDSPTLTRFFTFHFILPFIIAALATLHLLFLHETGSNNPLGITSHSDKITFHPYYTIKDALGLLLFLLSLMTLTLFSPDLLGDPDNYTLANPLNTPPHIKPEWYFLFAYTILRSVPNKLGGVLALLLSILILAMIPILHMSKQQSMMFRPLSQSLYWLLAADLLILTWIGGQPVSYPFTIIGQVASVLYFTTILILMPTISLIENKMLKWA
inactive: ibrutinib 0.133 | [1] -0.055 | ralimetinib 0.001 | [2] -0.064 | [3] -0.094 | [4] 0.03 | [5] -0.107 | [6] 0.039 | [7] -0.093 | [8] 0.198

NUP93 (UniProt Q8N1F7)
inactive: ibrutinib -0.013 | [1] 0.007 | ralimetinib 0.036 | [2] -0.015 | [3] 0 | [4] 0.027 | [5] 0.019 | [6] -0.029 | [7] 0.036 | [8] 0

NCAPD2 (UniProt Q15021)
inactive: ibrutinib -0.019 | [1] -0.019 | ralimetinib 0.03 | [2] -0.012 | [3] -0.031 | [4] 0.022 | [5] -0.003 | [6] 0.016 | [7] 0.036 | [8] -0.005

NFAT5 isoform 5 (UniProt O94916)
inactive: ibrutinib -0.027 | [1] -0.029 | ralimetinib -0.017 | [2] 0.129 | [3] 0.003 | [4] 0.112 | [5] -0.008 | [6] -0.081 | [7] -0.004 | [8] 0.032

Source: the supplement of paper PMC10849652
